# Screening data deposited in PubChem BioAssay by National Center for Advancing Translational Sciences (NCATS).
# ELG1 genotox: induces genotoxicity in HEK293T cells with luciferase-tagged ELG1; HEK293T ELG1-luciferase reporter, luminescence, 16 h; Potency, µM (highest dose often 46 µM), most hits filed as activators; 330,000 tested, 1.3% active; also: nearly all actives have a fitted effect of over 60% in size
#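 ELG1-luciferase HEK293T cells, 2,000/well; compound pinned in; 16 hr, 37 °C, 5% CO2; ONE-Glo, 30 min RT; luminescence on CCD imager.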
# NPC1 prom act: NPC1 promoter activation | Huh7 NPC1 promoter luciferase reporter, 24 h | Potency, µM (top dose mostly 9.22 µM), actives largely listed as activators | 320,000 tested, 2.4% active | AID 485313; also: nearly all actives have a fitted effect of over 60% in size
#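 Compounds in DMSO were transferred onto Huh7 NPC1-luciferase reporter cells pre-incubated 2 h; after 24 h at 37 °C, Amplite reagent was dispensed and luminescence recorded 10 min later.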
# SMN2 splice enh: enhancers of SMN2 splice variant expression | HEK293 SMN2-luciferase splicing reporter, luminescence, 30-36 h | 210,000 tested, 2.8% active | Potency, µM (titrated, usually from 46.1 µM), most hits filed as activators; also: nearly all actives have a fitted effect of over 55% in size
#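 qHTS luciferase splicing reporter: luminescence rises when SMN2 exon 7 is included in transfected HEK293 cells. Compound exposure lasted 30-36 h at 37C, with 4.5 mM final sodium butyrate as control, followed by a ONE-Glo read.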
# ELG1 DNA repair: ELG1-dependent DNA repair inhibition. HEK293T ELG1-luciferase reporter, luminescence, 16 h; DNA damage induced by 5-fluorouridine. Potency, µM (series often up to 46.1 µM), actives largely listed as inhibitors. 330,000 tested, 2.3% active; also: nearly all actives have a fitted effect of over 55% in size
#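 DMSO vehicle served as the neutral condition. Each well held 2,000 cells given 5-fluorouridine plus compound; after 16 hr at 37 °C/5% CO2, ONE-Glo was added and luciferase measured 30 min later.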
# Rab9 prom act: Rab9 promoter activation; Huh7 Rab9 promoter-luciferase reporter, luminescence, 24 h; Potency, µM (titrated, usually from 9.22 µM), usual class: activators; 320,000 tested, 2.8% active; AID 485297; also: nearly all actives have a fitted effect of over 60% in size
#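 Luciferase signal after 10 min detection reagent at ambient indicates Rab9 promoter upregulation; stably transfected Huh7 cells were treated 24 h with compound in DMSO at 37 °C, 5% CO2.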
# FLuc counter: inhibits or activates purified firefly luciferase, miR-21 counter-screen; Potency, µM (top dose mostly 57.5 µM), hits mostly inhibitors; purified FLuc, Km substrates, luminescence inhibition; AID 588342; P08659; 360,000 tested, 6.9% active; also: nearly all actives have a fitted effect of over 55% in size
# Target sequence (P08659 whole entry, looked up): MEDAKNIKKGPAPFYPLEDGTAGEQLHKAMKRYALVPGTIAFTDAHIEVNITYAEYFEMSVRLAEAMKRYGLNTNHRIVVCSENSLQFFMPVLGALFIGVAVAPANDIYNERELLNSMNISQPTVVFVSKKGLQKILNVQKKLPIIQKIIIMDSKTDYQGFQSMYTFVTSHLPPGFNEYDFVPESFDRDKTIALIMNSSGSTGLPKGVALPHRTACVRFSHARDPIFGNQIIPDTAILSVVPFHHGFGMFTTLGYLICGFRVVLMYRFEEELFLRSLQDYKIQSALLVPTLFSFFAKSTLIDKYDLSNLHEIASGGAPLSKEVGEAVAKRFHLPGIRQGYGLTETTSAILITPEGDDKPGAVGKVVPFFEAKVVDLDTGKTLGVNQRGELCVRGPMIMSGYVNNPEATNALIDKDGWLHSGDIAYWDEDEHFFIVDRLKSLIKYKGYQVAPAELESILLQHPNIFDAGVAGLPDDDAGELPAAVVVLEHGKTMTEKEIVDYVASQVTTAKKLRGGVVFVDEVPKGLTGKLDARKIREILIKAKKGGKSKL
#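 Biochemical qHTS of compounds, final roughly 60 µM downward over six points, against 10 nM purified firefly luciferase using Km concentrations of substrates (10 uM D-luciferin, 10 uM ATP) in Tris acetate pH 7.5 buffer; luminescence output.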
# Hits are given with their value; n = inactive; u = inconclusive; x = not tested or not shown; [ ] = dose if it differs, or a comment. The list is not random: actives were taken first. Their share in the collection is about 9.2%. Calls follow the shape of the dose curve; as a rule, active = well fitted curve in the direction sought with a large enough effect; inconclusive = small, poorly fitted or top-dose-only effect, or another doubt; inactive = no such curve, though single readings can be large; an effect the other way counts as inactive or inconclusive.
SMILES,ELG1 genotox,NPC1 prom act,SMN2 splice enh,ELG1 DNA repair,Rab9 prom act,FLuc counter
Cc1cc(-c2csc(Nc3ccccn3)n2)ccc1F,u,1.41µM,x,u,1.58µM,1.69µM
C=CCNC(=S)N/N=C/c1ccc(-c2cc(Cl)ccc2Cl)o1,n,n,x,n,n,n
CCN(C(=O)COC(=O)CCc1ccc(OC)cc1)c1c(N)n(Cc2ccccc2)c(=O)[nH]c1=O,n,n,x,n,n,n
Cc1ccc2nc(-c3cccc(NC(=O)CSc4ccc(Cl)cc4)c3)oc2c1,x,x,u,x,x,1.7µM
Cc1ccc(OCC(=O)Nc2cccc(-c3nc4ccccc4o3)c2C)cc1C,x,x,n,x,x,n
CCOc1ccc2nc(SC3CC(=O)N(c4ccc(OC)cc4)C3=O)sc2c1 (stereo unspecified),n,n,n,u,u,u
Cc1nc2ccccc2c(=O)n1/N=C/c1ccccc1O,n,n,x,u,n,u
COC(=O)COc1ccc2cc(-c3ccc(OC)cc3)c(=O)oc2c1,n,n,x,n,n,u
Cc1cc(NC(=O)CSc2nc(C(C)C)nc3ccccc23)no1,n,n,n,15µM,n,n
COC(=O)c1ccc(Cl)c(-c2ccc(/C=N/NC(=O)Nc3ccccc3)o2)c1,n,n,n,n,n,n
CCc1ccc(/C=N/Nc2ncnc3nc[nH]c23)cc1,7.3µM,2.82µM,x,u,1.26µM,3.01µM
COc1ccc(-c2ccc(SCC(=O)NCc3ccco3)nn2)cc1,u,n,n,u,u,8.49µM
Cc1cc(C)c(S(=O)(=O)N/N=C/c2ccc3c(c2)OCO3)c(C)c1,n,n,x,n,n,n
COc1ccc(C(=O)NC(=O)Nc2cc(C)ccn2)cc1,u,0.79µM,x,u,0.79µM,0.19µM
COc1ccc(NC(=O)c2ccc(Cl)nc2)cc1S(=O)(=O)N1CCCCC1,n,n,n,23µM,n,n
CCOC(=O)c1c(C)[nH]c(C)c1S(=O)(=O)N(C)CC(=O)NCc1cccc(Br)c1,n,n,x,n,n,n
CC(C)(C)C(=O)NC(=S)NCCc1ccccc1,n,u,n,u,u,16.9µM
Cc1ccc2nc(-c3ccc(SCC(=O)N4CCc5ccccc54)nc3)[nH]c2c1,n,3.5µM,11µM,u,3.2µM,0.27µM
O=C(CSc1nc2ccccc2s1)N1CCN(C(=O)c2ccco2)CC1,n,n,n,n,n,n
O=C(COC(=O)c1ccc[nH]c1=O)NCCc1ccc(Cl)cc1Cl,u,0.398µM,x,u,0.501µM,10.7µM
O=C(Nc1nnc(-c2ccc3c(c2)CCCC3)o1)c1ccc(Cl)cc1Cl,n,n,n,n,n,n
O=c1cc(-c2ccc(O)c(O)c2)oc2ccc3ccccc3c12,1.5µM,u,x,u,n,2.4µM
CCOC(=O)c1ccc(-c2ccc(/C=C(\C#N)c3nc4ccc(C)cc4[nH]3)o2)cc1,x,x,n,x,x,n
O=C(Cc1ccccc1[N+](=O)[O-])Nc1nccs1,n,n,x,n,n,n
C=CCNC(=S)Nc1sc2c(c1C(N)=O)CCCC2,n,n,x,u,n,15.1µM
SMILES,ELG1 genotox,NPC1 prom act,SMN2 splice enh,ELG1 DNA repair,Rab9 prom act,FLuc counter
O=c1cc(-c2ccccc2)[nH]c2ccccc12,n,n,n,u,n,u
COc1ccc(-c2cc(C(=O)NC3CC3)c3ccccc3n2)cc1,n,n,x,u,n,21.3µM
CC(C)(C)N1C(=O)c2ccc(C(=O)O)cc2C1=O,n,n,n,n,n,n
CCOCC(=O)Nc1nnc(C2CCCCC2)s1,u,u,13µM,u,u,u
Nc1c2c(nc3ccc(Br)cc13)N(c1ccccc1)CC2,n,n,n,n,n,u
O=C(Cc1ccccc1)NCC(=O)N1CCN(Cc2cccc(Cl)c2)CC1,n,x,x,n,x,x
O=c1c2c3c(sc2nc(NCCOCCO)n1Cc1ccco1)CCCCC3,n,u,x,n,n,17µM
COc1ccccc1OCCNC(=O)C1CCCCC1,n,n,n,n,n,n
CN(C)N1C(=O)CC(C)(c2ccc([N+](=O)[O-])cc2)C1=O (stereo unspecified),n,n,x,n,n,n
COc1cccc(CNC(=O)C2CCN(C(=O)c3cnn(-c4ccccc4)c3-n3cccc3)CC2)c1,x,x,n,x,x,n
Brc1ccccc1/C=N/N1CCCCC1,n,n,x,n,n[1.84 µM],n
COc1ccc(/C=C2\Oc3cc(OCC(=O)N4CCC(C(=O)O)CC4)ccc3C2=O)c(OC)c1OC,n,n,x,n,n,u
C/C(=N\Nc1nc(C(C)(C)C)cs1)c1ccccc1,3.7µM,1.4µM,x,u,1.1µM,2.1µM
Cc1nnc2ccc(-c3ccc(NS(=O)(=O)c4ccc(F)cc4F)cc3)nn12,21µM,n,x,u,n,n
CNc1nnc(-c2cc3cc(Cl)ccc3oc2=O)s1,18µM,u,u,u,u,u
Cc1csc(NC(=O)c2ccoc2C)n1,u,u,12.6µM,u,u,u
O=C(Nc1cccc(-c2nc3ccccc3o2)c1)c1ccc(N2C(=O)C3C4C=CC(C4)C3C2=O)cc1 (stereo unspecified),n,n,n,16µM,n,n
CCOc1cc(-c2cc(-c3ccc(C)cc3)nc(N)c2C#N)ccc1O,n,n,u,16µM,n,n
O=C(CCc1ccc(S(=O)(=O)N2CCOCC2)cc1)Nc1c(F)cccc1F,n,x,x,n,x,x
O=C1C2C3C=CC(CC3)C2C(=O)N1c1ccc(Cl)cc1 (stereo unspecified),n,n,x,n,n,n
CCCc1ccc(OCc2ccc(C(=O)Nc3ccccc3C(=O)OC)o2)cc1,x,x,u,x,x,19µM
Cc1cc(C)cc(NC(=O)Nc2cccs2)c1,x,x,n,x,x,9.5µM
CC(CCc1ccccc1)NC(=O)c1ccc(C(=O)NC(C)CCc2ccccc2)cc1 (stereo unspecified),n,n,n,5.2µM,n,n
O=C(C1CCN(S(=O)(=O)c2cccc3nsnc23)CC1)N1CCn2c1nc1ccccc12,n,n,n,6.51µM,n,n
Cc1nn(-c2ccccc2)c(C)c1/C=N/NC(=O)c1cc(-c2ccc(Br)s2)[nH]n1,n,n,n,8.2µM,n,u
SMILES,ELG1 genotox,NPC1 prom act,SMN2 splice enh,ELG1 DNA repair,Rab9 prom act,FLuc counter
CCCc1cc(=O)[nH]c(Nc2ccccc2O)n1,x,x,n,x,x,n
COC1CCCN(Cc2c(C(=O)N3CCN(C4CCCCC4)CC3)nc3ccccn23)C1 (stereo unspecified),n,n,x,n,n,n
Cc1cc(C2=NNC(=NC3CC3)SC2)c(C)n1Cc1ccco1,n,n,n,u,n,0.12µM
Cc1occc1-c1nnc(SCC(=O)Nc2ccccc2)n1C(C)c1ccccc1 (stereo unspecified),n,n,n,u,n,n
COc1ccc2o/c(=N\O)c(C(=O)Nc3ccccc3OC)cc2c1,n,n,n,n,n,u
CCCCNc1nc(Oc2ccc(=O)n(C)n2)nc(N2CCOCC2)n1,x,x,u,x,x,n
